# Screening results deposited in PubChem BioAssay by National Center for Advancing Translational Sciences (NCATS).
# Shown are actives, neighbours in structure and some others; about 10% of the full set was active somewhere.
# RORgamma inh: qHTS for inhibitors of ROR gamma transcriptional activity. Nuclear receptor ROR-gamma (Mus musculus), P51450. Drosophila S2 Gal4-RORgamma UAS-luciferase reporter, 20 h. Potency, µM (titrated, usually from 53.6 µM), without a hit: at the highest dose activity change, negative = inhibition, actives largely listed as inhibitors. actives 5.4% (n = 310,000); also: % is scaled to controls: 0 for no effect and ±100 for the full control effect; nearly all actives have a fitted effect of over 60% in size
# Target sequence (P51450 whole entry, looked up, the tested form may be a part): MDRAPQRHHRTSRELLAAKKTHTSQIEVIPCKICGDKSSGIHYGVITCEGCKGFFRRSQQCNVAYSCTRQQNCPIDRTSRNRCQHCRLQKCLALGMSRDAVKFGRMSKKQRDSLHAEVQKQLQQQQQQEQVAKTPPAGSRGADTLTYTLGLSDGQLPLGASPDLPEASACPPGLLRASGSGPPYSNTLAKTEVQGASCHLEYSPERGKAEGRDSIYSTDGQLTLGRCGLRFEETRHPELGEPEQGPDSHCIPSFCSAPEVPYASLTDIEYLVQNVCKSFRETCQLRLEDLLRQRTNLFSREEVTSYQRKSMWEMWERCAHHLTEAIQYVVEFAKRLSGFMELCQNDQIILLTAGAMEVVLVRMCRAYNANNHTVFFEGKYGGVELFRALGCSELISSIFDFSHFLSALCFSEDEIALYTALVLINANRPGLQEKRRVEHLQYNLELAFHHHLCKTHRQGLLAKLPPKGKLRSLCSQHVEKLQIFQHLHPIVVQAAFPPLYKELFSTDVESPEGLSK
#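 Read-out: Photinus luciferase luminescence; inhibitors lower reporter signal. Insect Schneider cells with Gal4-ROR gamma fusion under metallothionein promoter, UAS reporter; 700 uM final copper sulfate induction, 20 hr, ambient temperature.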
# KB-3-1 cytotox: qHTS assay for MDR1-selective chemotherapeutics: Primary screen using the parental adenocarcinoma cell KB-3-1; KB-3-1 viability, CellTiter-Glo ATP luminescence, 72 h; Potency, µM (top dose mostly 46.1 µM), most hits filed as cytotoxic; actives 1.4% (n = 400,000); AID 1347075, 2019; also: % is scaled to controls: 0 for no effect and ±100 for the full control effect; nearly all actives have a fitted effect of over 60% in size
#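 Viability of parental KB-3-1 cells, measured by CellTiter-Glo luminescence, followed a 72 h incubation at 37 °C with pinned compounds in phenol-red-free DMEM containing 10% FBS.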
# MCF10A rerep: A quantitative high throughput screen for small molecules that induce DNA re-replication in MCF 10a normal breast cells. MCF 10A DNA re-replication, Hoechst nuclear intensity, 48 h. Potency, µM (series often up to 46.1 µM), without a hit: top-dose activity, positive = re-replication, usual class: activators. actives 2.9% (n = 350,000). AID 624296, 2012; also: % of control where 0% means no effect; nearly all actives have a fitted effect of over 50% in size
# VP16 counter: VP16 counterscreen qHTS for inhibitors of ROR gamma transcriptional activity | Potency, µM (doses to about 53.6 µM), for inactives: top-dose activity, negative = inhibition, usual class: inhibitors | actives 3.5% (n = 310,000) | AID 2546, 2010 | Drosophila S2 Gal4-VP16 UAS-luciferase, luminescence, 20 h;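 also: Gal4-VP16 expression switched on by copper sulfate through the metallothionein promoter; % is scaled to controls: 0 for no effect and ±100 for the full control effect; nearly all actives have a fitted effect of over 50% in size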
# KB-V1 MDR tox: qHTS assay for MDR1-selective chemotherapeutics: Primary screen using the drug-selected MDR subline cells KB-V1. KB-V1 MDR cells viability, CellTiter-Glo, 72 h. Potency, µM (series often up to 46.1 µM), most hits filed as cytotoxic. actives 3.4% (n = 400,000). AID 1347076, 2019; also: % is scaled to controls: 0 for no effect and ±100 for the full control effect; nearly all actives have a fitted effect of over 60% in size
#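 qHTS viability screen in drug-selected KB-V1 MDR cells: 72 h compound treatment at 37 degrees C, ATP luminescence end point.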
# SW480 rereplic: A quantitative high throughput screen for small molecules that induce DNA re-replication in SW480 colon adenocarcinoma cells. SW480 DNA re-replication, Hoechst DNA content imaging, 48 h. Potency, µM (titrated, usually from 46.1 µM), without a hit: at the top dose re-replication activation, actives largely listed as activators. actives 1.8% (n = 340,000). AID 624297, 2012; also: % of control where 0% means no effect; nearly all actives have a fitted effect of over 55% in size
#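 Readout is total intensity of Hoechst-stained nuclei, excited at 405 nm and collected at 500-530 nm. Compound treatment lasted 48 hr at 37 C in 5% CO2 before staining.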
# * marks the source's active call; other numbers are inactive results; i = inactive; ? = inconclusive; . = no result shown; [ ] = dose if it differs, or a comment. Calls follow the shape of the dose curve; as a rule, active = well fitted curve in the direction sought with a large enough effect; inconclusive = small, poorly fitted or top-dose-only effect, or another doubt; inactive = no such curve, though single readings can be large; an effect the other way counts as inactive or inconclusive. Potency is read from the fitted curve at half-maximal effect.
SMILES,RORgamma inh,KB-3-1 cytotox,MCF10A rerep,VP16 counter,KB-V1 MDR tox,SW480 rereplic
COc1ccc(N(CC(O)Cn2c3ccccc3c3ccccc32)S(=O)(=O)c2ccccc2)cc1 (stereo not given),30%,?,5%,-8%,23µM*,?
Cc1cccc(NS(=O)(=O)c2ccc3[nH]c(=O)ccc3c2)c1C,.,i,.,.,i,.
Cc1cc(C)c2cc(C#N)c(NCCNC(=O)c3ccncc3)nc2c1,.,i,.,.,?,.
CCc1ccc(NC(=O)C(=O)NCC(c2ccc3c(c2)OCO3)N2CCOCC2)cc1 (stereo not given),.,i,.,.,i,.
Cc1ccc(S(=O)(=O)c2cccc(S(=O)(=O)N3CCCC3)c2)cc1S(=O)(=O)N1CCCC1,?,21µM*,13%,-10%,2.6µM*,-1%
CCc1noc(C)c1C(=O)N1CCN(S(=O)(=O)c2c(C)c(C)cc(C)c2C)CC1,.,i,6%,.,10µM*,5%
Cc1c(Br)cccc1NC(=O)C1(C)CCN1Cc1ccc(OC(C)C)cc1 (stereo not given),.,i,.,.,i,.
CCN1CNC(=S)N(c2ccccc2OC)C1,-23%,i,-7%,0%,?,-4%
CC(=O)c1c(C)[nH]c(C(=O)COc2ccc3ccc(=O)oc3c2)c1C,.,i,19%,.,?,-2%
O=c1c(-c2cc(F)cc(F)c2)nc2cnc(N3CCNCC3)nc2n1CCc1ccccc1,1%,.,.,-5%,.,.
CCOc1cccc(-c2cc(C(=O)N/N=C/c3ccc(OC)c(CN4CCOCC4)c3)c3ccccc3n2)c1,16µM*,i,?,?,i,11%
CCOC(=O)C1=C(C)N=c2s/c(=C/c3ccc(OCC(=O)O)cc3)c(=O)n2C1c1ccc(F)cc1 (stereo not given),20%,i,?,12%,i,-6%
COc1ccc(-n2c(C)nc3cc(C(=O)NCc4ccc5c(c4)OCO5)ccc32)cc1,11%,i,1%,1%,i,2%
CN(C)c1ccc(C=c2c3ccccc3n3c2c2ccccc2[n+]3C)cc1,.,5.2µM*,?,.,?,13µM*
COc1ccc(OC)c(-c2nnc3n2N=C(c2ccc(OC)c(OC4CCCC4)c2)CS3)c1,.,0.92µM*,?,.,4.6µM*,0.73µM*
O=c1[nH][nH]c(C(F)(F)F)c1C=Nc1ccccc1,-11%,i,9%,-6%,i,-16%
CCc1cccc(-n2nnc(-c3nsc(NC(=O)c4cccc(OC)c4)n3)c2C)c1,.,?,.,.,i,.
O=C(Nc1ccc2c(c1)OCO2)c1cc(-c2ccc(O)cc2)on1,0%,i,10µM*,?,i,?
O=C1C(C=NCCCN2CCOCC2)=C(O)c2ccccc21,13%,i,2%,25%,i,3%[9.22 µM]
CCOc1ccc2nc(N/C(N)=N/C(=S)Nc3cccc(C)c3)nc(C)c2c1,1.6µM*,i,-2%,3.5µM*,23µM*,-7%
C=CCOc1ccccc1CN(C(=O)CCl)c1ccc2c(c1)OCO2,?,?,?,?,?,5.2µM*
CCOC(=O)c1c(N)c2cc([N+](=O)[O-])ccc2n1C,35%,i,-1%,1%,?,8%
Cc1ccc(NC2=C/C(=N/S(=O)(=O)c3cccs3)c3ccccc3C2=O)cc1C,?,i,?,-28%,i,-5%
Cc1cc(Nc2ccc3c(c2)OCCO3)c2cccc(C)c2n1,-1%,?,19%,-17%,23µM*,-8%
N#Cc1cccc(-c2cc(NCc3ccccc3)ncn2)c1,42%,.,.,-8%,.,.
SMILES,RORgamma inh,KB-3-1 cytotox,MCF10A rerep,VP16 counter,KB-V1 MDR tox,SW480 rereplic
COc1cc2nc(N3CCCN(C)CC3)nc(Nc3ccncc3)c2cc1OC,.,13µM*,.,.,i,.
O=C(NCC1CCOCC1)C1Cc2c(-c3ccccc3Oc3ccccc3)ccnc2O1 (stereo not given),.,?,.,.,i,.
CCNC(=S)N/N=C/c1ccccc1[N+](=O)[O-],4.5µM*,i,-7%,?,i,-3%
CCOC(=O)c1sc(NC(=O)Nc2ccccc2F)nc1C,7.9µM*,i,4%,8.9µM*,?,0%
Cc1ccc(NC(=O)c2cnc(N3CCN(c4ccccn4)CC3)c3ccccc23)c(Br)c1,?,?,18µM*,?,?,?
CCc1ccc(C(C)NC(=S)NC2CCCCC2)cc1 (stereo not given),2.2µM*,?,?,3.2µM*,?,?
Cc1ccc(-c2nc(CNC(=O)NC3CCCCC3)c(C)o2)cc1,.,i,.,.,i,.
C/C(=N\NC(=O)c1ccc(-c2ccccc2)cc1)C1C(=O)c2ccccc2C1=O,?,?,?,12%,i,5%
O=C(Oc1ccccc1Cl)c1ccccc1,.,.,16µM*,.,.,15%
Cc1nc2c(-c3ccccc3)c(C)nn2c(C)c1CCC(=O)NCc1ccc(F)cc1,.,i,.,.,i,.
COc1ccc(C)cc1N(C)C(=O)c1sc2nc3n(c(=O)c2c1C)CCCCC3,.,i,.,.,i,.
COc1ccc(-n2c(=O)cnc3cnc(Oc4ccccc4)nc32)cc1,11%,.,.,-1%,.,.
O=C(NCC(c1ccc(Cl)cc1)N1CCCCC1)c1ccccc1F (stereo not given),.,i,.,.,i,.
COc1ccc(N2CCN(C(c3cccs3)C(C)NS(=O)(=O)c3ccccc3)CC2)cc1 (stereo not given),26%,21µM*,?,-14%,?,-4%
O=C(COC(=O)c1ccc(S(=O)(=O)N2CCCC2)cc1)Nc1cccc(Br)c1,.,i,9%,.,i,1%
Cc1ccc2nc(N3CCN(C(=O)CCC(=O)O)CC3)nc(-c3ccccc3)c2c1,6%,i,21µM*,0%,i,14%
Cc1nc(N2CCN(c3ccccn3)CC2)c2c(C)c(C(=O)Nc3ccc(F)cc3F)sc2n1,?,i,?,1%,12µM*,?
Cc1nnc(NC(=O)c2ccc3c(c2)C(=O)N(CC2CCCO2)C3=O)s1 (stereo not given),-4%,i,12µM*,?,i,?
CSc1ccc(/C=C2/C(C)=C(CC(=O)O)c3cc(F)ccc32)cc1,5%,.,.,-1%,.,.
Cc1ccnc(NC(=O)c2ccccc2NC(=O)c2ccc(Cl)cc2Cl)c1,?,5.8µM*,6.5µM*,13µM*,3.3µM*,4.6µM*
